Source: PubChem (National Center for Advancing Translational Sciences (NCATS))
BAZ2B inh: inhibitors of human BAZ2B bromodomain; AlphaScreen BAZ2B-H3K14Ac peptide displacement; Potency, µM (doses to about 114 µM), most hits filed as inhibitors; 360,000 compounds, 4.4% hits; note: nearly all actives have a fitted effect of over 60% in size
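AlphaScreen displacement of biotin-H3(5-23)K14Ac peptide (50 nM final) from BAZ2B (50 nM final) in PBS pH 7.4, 0.01% Tween-20; complex preformed 30 min RT, then compounds (top 110 uM) 30 min RT, beads 20 min dark.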
PI5P4Ka inh: inhibitors of human PI5P4K alpha. P48426. PI5P4Kalpha enzyme, ADP-Glo luminescence, 60 min; stronger effect = lower value. max response, %. 330,000 compounds, 1.2% hits. AID 652105; active = max response of -50% or lower; inconclusive = between -30% and -50%; inactive = -30% or higher; note: value at the top dose of about 77 µM
Target sequence (P48426 whole entry, looked up): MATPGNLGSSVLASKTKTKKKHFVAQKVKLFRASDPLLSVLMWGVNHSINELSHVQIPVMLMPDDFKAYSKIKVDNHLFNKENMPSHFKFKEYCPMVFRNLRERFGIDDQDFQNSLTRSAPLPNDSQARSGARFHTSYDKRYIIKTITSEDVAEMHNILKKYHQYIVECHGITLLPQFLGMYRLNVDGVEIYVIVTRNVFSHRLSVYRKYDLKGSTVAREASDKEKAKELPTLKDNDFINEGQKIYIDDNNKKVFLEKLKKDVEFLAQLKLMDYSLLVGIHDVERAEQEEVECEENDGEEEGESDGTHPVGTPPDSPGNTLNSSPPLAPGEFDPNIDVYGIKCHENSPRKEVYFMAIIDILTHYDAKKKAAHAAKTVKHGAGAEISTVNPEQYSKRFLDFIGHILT
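Luminescence from ADP-Glo served as readout of PI5P4Kalpha activity in a qHTS format. Reaction: enzyme, substrate, compound, ATP at 5 microM final, 60 min at RT.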
HP1b binding inh: inhibitors of HP1-beta chromodomain binding to methylated histone tails; AID 540317; 390,000 compounds, 0.56% hits; P83916; Potency, µM (doses to about 114 µM), most hits filed as inhibitors; AlphaScreen HP1-beta / biotin-H3K9me3 peptide binding; note: nearly all actives have a fitted effect of over 70% in size
Target sequence (P83916 whole entry, looked up): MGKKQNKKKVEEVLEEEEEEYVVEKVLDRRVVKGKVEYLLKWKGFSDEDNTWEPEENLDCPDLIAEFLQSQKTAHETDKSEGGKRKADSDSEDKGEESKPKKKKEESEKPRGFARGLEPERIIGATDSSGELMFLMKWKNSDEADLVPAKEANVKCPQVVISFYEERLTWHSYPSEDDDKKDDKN
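AlphaScreen: HP1-beta (50 nM) preformed 30 min with biotin-H3(1-18)K9me3 peptide (50 nM) in PBS pH 7.4, 0.01% Tween-20. Compound added for 30 min at RT, then streptavidin donor/nickel chelate acceptor beads (10 ug/mL) for 30 min.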
PLK1 PBD block: blocks phosphopeptide binding to human PLK1 polo-box domain | Potency, µM, actives largely listed as inhibitors | Plk1 PBD binding of FITC phosphopeptide, fluorescence polarization | 360,000 compounds, 2.8% hits; note: series mostly up to about 57 µM; nearly all actives have a fitted effect of over 65% in size
JMJD2A Tudor: JMJD2A Tudor domain (human) inhibition; 390,000 compounds, 4.4% hits; Potency, µM (highest dose often 114 µM), most hits filed as inhibitors; AlphaScreen JMJD2A-Tudor / H3K4me3 peptide binding; note: nearly all actives have a fitted effect of over 50% in size
GCN5L2 inh: inhibitors of human GCN5L2 histone acetyltransferase; Q92830; GCN5L2 HAT assay, ThioGlo1 CoA-SH fluorescence; AID 504327; Potency, µM (doses to about 58.9 µM), usual class: inhibitors; 390,000 compounds, 0.21% hits
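Preincubate 20nM GCN5L2 with compound 15 min, RT → add 50uM ThioGlo1 + 75uM H3(1-25) + 70uM acetyl-CoA → read fluorescence 0 and 20 min. Primary qHTS; fluorescent artifacts likely.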
Of the large screens only hits and unclear results are named; the others gave an inactive call; ! = not confirmed by another sample. Only some compounds are listed: those with a hit (about 7% of all), similar ones and a draw of the others. Unless noted, calls come from the whole dose curve; as a rule, active = well fitted curve in the direction sought with a large enough effect; inconclusive = small, poorly fitted or top-dose-only effect, or another doubt; inactive = no such curve, though single readings can be large; an effect the other way counts as inactive or inconclusive.

COc1ccccc1NC(=O)CN1CCN(c2ccccn2)CC1	none (no result: PI5P4Ka inh)
O=C(NCc1ccccc1)c1nn(-c2ccccc2)nc1CO	none (no result: PI5P4Ka inh, PLK1 PBD block)
O=C(CN1CCN(c2ccc(F)cc2)CC1)Nc1ccccc1[N+](=O)[O-]	BAZ2B inh inconclusive, HP1b binding inh 50µM, PLK1 PBD block inconclusive, JMJD2A Tudor inconclusive
CC12CCC(=O)N1C(C(=O)Nc1cccc(S(=O)(=O)N3CCCCC3)c1)CS2 (stereo unspecified)	none
Cc1ccc(N(C(C)C(=O)Nc2ccc3c(c2)OCO3)S(C)(=O)=O)cc1 (stereo unspecified)	PI5P4Ka inh inconclusive, PLK1 PBD block 2.99µM, JMJD2A Tudor inconclusive
CNc1nc(N/N=C/c2cc3c(cc2[N+](=O)[O-])OCO3)nc(Nc2ccccc2)n1	BAZ2B inh inconclusive, PI5P4Ka inh -68, JMJD2A Tudor inconclusive
CCOC(=O)N1CCC(NC(=O)c2ccc3c(c2)N=C(C)c2ccccc2S3)CC1	PLK1 PBD block 27µM, JMJD2A Tudor inconclusive
CC(=O)Nc1ccc(SCc2c(C)noc2C)cc1	PLK1 PBD block 21µM
CCOc1ccc(CNc2ccc(N3CCN(Cc4ccccc4)CC3)cc2)cc1	BAZ2B inh 8.91µM, HP1b binding inh inconclusive, JMJD2A Tudor 8.91µM
N#CC(C#N)=C1C=CC=CN1/C(=C\c1ccccc1)C(=O)c1cccs1	PLK1 PBD block 2.12µM, JMJD2A Tudor inconclusive
Cc1ccc2c(=O)cc(C(=O)Nc3c(C(=O)c4ccc(F)cc4)oc4ccccc34)oc2c1C	none (no result: PI5P4Ka inh, PLK1 PBD block)
COc1cccc(NC(=O)C(=O)NCCCN2CCCC2=O)c1	none
CO/N=C/C1C(=O)NN=C1c1ccccc1 (stereo unspecified)	BAZ2B inh inconclusive, JMJD2A Tudor 13µM
Cc1ccc(S(=O)(=O)NCc2ccccc2)cc1C(=O)N1CCN(S(=O)(=O)c2ccccc2F)CC1	none (no result: BAZ2B inh, HP1b binding inh, JMJD2A Tudor, GCN5L2 inh)
CCC(=O)N1CCc2cc(S(=O)(=O)NCCC(=O)NCc3ccc(OC)cc3)ccc21	none (no result: BAZ2B inh, PI5P4Ka inh, PLK1 PBD block)
Cc1nn(-c2ccccc2)c(C)c1/C=N\N1CCN(c2ccc(Cl)cc2)CC1	BAZ2B inh 31.6µM, HP1b binding inh inconclusive, JMJD2A Tudor 28.2µM
Cc1cc(C)nc(SCC(=O)Nc2cccc(S(=O)(=O)N(C)C)c2)n1	none
CCc1ccccc1Nc1nc(-c2cccnc2)cs1	BAZ2B inh inconclusive
O=C(NCC1CCCO1)c1ccc2c(=O)n(Cc3cccc(Br)c3)c(=S)[nH]c2c1 (stereo unspecified)	none
COc1cc(C2C(C(=O)c3ccco3)=C(O)C(=O)N2Cc2ccccc2)ccc1O (stereo unspecified)	JMJD2A Tudor 56µM
O=C1c2cccnc2C(=O)N1C1CCCCC1	BAZ2B inh 79µM (no result: PI5P4Ka inh)
c1ccc2c(CNc3ccc(CNc4ncn[nH]4)cc3)cccc2c1	BAZ2B inh 44.7µM, HP1b binding inh inconclusive, JMJD2A Tudor 56.2µM
Cc1ccc(S(=O)(=O)Nc2cccc3ncccc23)cc1	PLK1 PBD block inconclusive
O=S1(=O)[C@H]2C[C@@H]3C=C[C@@]2(CN1Cc1ccc(F)cc1)O3	PLK1 PBD block 24µM, JMJD2A Tudor inconclusive
CCOc1cc(C2Nc3cccc4cccc(c34)N2)ccc1O	BAZ2B inh inconclusive (no result: PI5P4Ka inh)
N#CCCN(C(=O)COc1ccc(F)cc1Br)c1ccccc1F	none
CC(C)C(=O)NC(c1ccc(Cl)cc1Cl)c1ccc2cccnc2c1O (stereo unspecified)	BAZ2B inh inconclusive
O=C(O)CNS(=O)(=O)c1c(Cl)cccc1Cl	JMJD2A Tudor 14µM
O=S(=O)(c1ccc(-c2n[nH]c(=S)o2)cc1)N1CCCC1	PI5P4Ka inh -83
CCN(CC)CCNC(=O)c1cn(-c2ccccc2)nc1-c1cccs1	BAZ2B inh inconclusive
COC(=O)Nc1sc2c(c1C(N)=O)CCCCCC2	PI5P4Ka inh inconclusive, PLK1 PBD block 13µM, JMJD2A Tudor inconclusive
CCOc1cc(CNc2ccc(O)cc2)ccc1OCc1ccc(Cl)cc1Cl	BAZ2B inh inconclusive, JMJD2A Tudor 79µM
O=[N+]([O-])c1ccccc1/C=N/N1CCN(c2ccncc2S(=O)(=O)N2CCCCC2)CC1	BAZ2B inh 32µM, HP1b binding inh inconclusive, JMJD2A Tudor 35µM
CCCNC(=O)C1(C)CCCN(C(=O)c2cc(F)cc(F)c2)C1 (stereo unspecified)	none (no result: BAZ2B inh, HP1b binding inh, JMJD2A Tudor, GCN5L2 inh)
NC(=O)c1ccc(Cl)c2ccccc12	none
COc1ccc(-c2cc(OC(=O)c3cccc(Cl)c3)c3c(C)oc(C)c3c(=O)c2)cc1OC	BAZ2B inh 50µM, JMJD2A Tudor inconclusive (no result: PI5P4Ka inh, PLK1 PBD block)
